The results in this text go back to PubChem BioAssay AID624078 (Southern Research Specialized Biocontainment Screening …, 2012).

This experiment is described as follows: BHK-21 cell cytotoxicity, cytotoxicity control for flavivirus guanylyltransferase probe project, secondary screen (AID 624078).

Molecules are shown by their SMILES. Measured potencies and affinities stand elsewhere. Active and inactive are the calls of the source. The rule behind the calls is not given here.

`Cn1c(=O)c2[nH]c(-c3ccccc3)c(O)c2n(C)c1=O`: the compound was called inactive.
